Assay outcomes: PubChem, Sanford-Burnham Center for Chemical Genomics
C8 TRAIL sens: viability loss with TRAIL in NB7+C8 cells, primary screen, TRAIL sensitizer project, cell-based, ATPlite luminescence. inhibition (viability loss, TRAIL sensitization), % at 10 µM. hit rate 1% among 360,000. AID 624354, 2012;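 active = compounds causing at least 50% loss of cell viability in the single-dose screen, relative to plate controls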
CF NFkB block: inhibitors of PAF-induced NF-kB signaling, primary screen, cell-based, GFP fluorescence, uHTS; AID 588850, 2011; KKLEB NF-kB-GFP reporter, GFP fluorescence overnight; hit rate 0.86% among 360,000; inhibition, % at 5 µM;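 active = at least 50% inhibition at 5 µM, scaled per plate between neutral and stimulator controls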;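 also: PAF is a Pseudomonas aeruginosa culture filtrate used as stimulus; plate controls were PAF-stimulated DMSO wells for no effect and unstimulated DMSO wells for full effect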
iPSC survival up: enhancers of single-cell hiPSC survival, primary screen, ATPlite luminescence | AID 602274, 2012 | 100% = ROCK inhibitor wells, 0% = DMSO | survival enhancement, % at 20 µM | hit rate 0.044% among 360,000; in the data active = survival enhancement above about 18%;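 also: cells exposed to compounds for 16 hours before the ATP read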
KKLEB cytotox: cytotoxicity in KKLEB CF airway cells, primary screen, cytotoxicity control for CF NF-kB inhibitor project, cell-based, uHTS, fluorescence assay plates; KKLEB CF airway cells viability, ATPlite luminescence, overnight; hits give low values; cells stimulated with P. aeruginosa culture filtrate; activity change (cytotoxicity), % at 5 µM; hit rate 0.36% among 360,000; AID 602141, 2011;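 active = corrected activity change at or below -50% at 5 µM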
PPC-1+TRAIL kill: compounds killing PPC-1 cancer cells with TRAIL present, primary screen, TRAIL potentiator project, ATPLite luminescence, uHTS; hit rate 0.41% among 220,000; PPC-1 cells + TRAIL, ATPLite viability luminescence; cell killing (% activity), % at 4 µM or 5 µM;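 active = cell killing above 50% in the first pass at 4 µM, then a duplicate retest at 5 µM averaging 50% or more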;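 also: plate controls were cells with TRAIL plus DMSO for no effect and medium-only wells lacking cells for full effect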
HIF-2a inh: HIF-2a reporter inhibitors, primary screen, luminescence, 786-0 RCC cells | hit rate 0.72% among 360,000 | 786-0 RCC cells HIF-2a reporter, luciferase luminescence, overnight | AID 624352, 2012 | inhibition, % at 18.8 µM;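 active = inhibition of the luminescence signal of 40% or more relative to plate controls, in a single-dose primary screen at 18.75 µM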
Mdm2 MdmX conf: retested Mdm2-MdmX interaction blockers, confirmation, cell-based, luminescence, single concentration, set 2. shares compounds with HIF-2a inh. SaOS-2 split-luciferase Mdm2/MdmX complementation. inhibition, % at 8 µM. hit rate 99% among 740. AID 504601, 2011;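 active = mean inhibition of the luminescence signal across two replicates at or above 26 percent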
Target sequence (O15151 whole entry, looked up): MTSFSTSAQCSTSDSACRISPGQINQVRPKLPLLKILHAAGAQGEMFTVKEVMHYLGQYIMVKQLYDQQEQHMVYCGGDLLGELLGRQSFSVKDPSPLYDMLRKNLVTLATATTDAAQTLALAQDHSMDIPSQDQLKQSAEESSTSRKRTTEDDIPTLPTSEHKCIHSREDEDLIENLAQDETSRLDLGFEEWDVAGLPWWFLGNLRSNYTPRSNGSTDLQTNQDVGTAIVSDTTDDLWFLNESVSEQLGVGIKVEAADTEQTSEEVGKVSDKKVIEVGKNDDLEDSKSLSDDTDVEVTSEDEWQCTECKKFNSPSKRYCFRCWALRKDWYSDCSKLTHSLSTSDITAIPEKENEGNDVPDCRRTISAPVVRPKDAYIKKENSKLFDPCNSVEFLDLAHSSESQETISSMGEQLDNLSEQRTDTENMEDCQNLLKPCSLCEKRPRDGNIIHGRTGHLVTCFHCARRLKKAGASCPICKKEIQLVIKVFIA
Target sequence (Q00987 whole entry, looked up): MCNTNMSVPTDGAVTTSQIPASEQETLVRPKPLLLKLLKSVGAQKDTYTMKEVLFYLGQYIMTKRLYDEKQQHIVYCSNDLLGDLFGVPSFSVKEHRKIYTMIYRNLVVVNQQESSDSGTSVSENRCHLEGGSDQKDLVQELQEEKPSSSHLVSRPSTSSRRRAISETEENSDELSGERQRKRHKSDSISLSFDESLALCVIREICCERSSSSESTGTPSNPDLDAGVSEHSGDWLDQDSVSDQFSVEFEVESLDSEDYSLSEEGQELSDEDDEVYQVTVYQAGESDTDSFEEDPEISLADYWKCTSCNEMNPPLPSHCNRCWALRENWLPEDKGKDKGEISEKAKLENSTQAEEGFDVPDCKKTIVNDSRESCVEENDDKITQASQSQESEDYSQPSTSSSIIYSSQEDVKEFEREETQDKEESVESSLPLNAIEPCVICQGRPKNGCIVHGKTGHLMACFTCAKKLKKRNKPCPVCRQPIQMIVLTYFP
HIF-2a inh conf: HIF-2a reporter inhibitor retest, confirmation, luminescence, 786-0 RCC cells. shares compounds with HIF-2a inh. HIF-2a luciferase reporter luminescence, overnight. inhibition, % at 18.8 µM. hit rate 56% among 1,800. AID 651580, 2012;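 active = mean inhibition across four replicates of at least 40 percent at the single tested concentration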
HIF-1a counter: HIF-1a luciferase reporter signal reduction – MiaPaCa-2 cells, single concentration, counter-screen for HIF-2a inhibitor project, confirmation; shares compounds with HIF-2a inh; MiaPaCa-2 HIF-1a luciferase reporter, desferoxamine, overnight; inhibition, % at 18.8 µM; hit rate 72% among 1,800; AID 651589, 2012;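 active = mean inhibition of the reporter signal across four replicates at the single tested dose of 50% or more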
Starred values were filed as active, the others as inactive; . = not tested or not shown. A selection: hits, their analogues and other compounds. The true share with any hit is near 2.2%.

SMILES | C8 TRAIL sens | CF NFkB block | iPSC survival up | KKLEB cytotox | PPC-1+TRAIL kill | HIF-2a inh | HIF-2a inh conf | HIF-1a counter | others
CC1CC(C)CC(C)C(O)C(C#N)=CC=CCC(C2CCCC2C(=O)O)OC(=O)CC(O)C(C)C1 (stereo not given) | 66* | 86* | -3 | -48 | . | 78* | 76* | 104*
O=C1NC2C(O)C(O)C(O)C(O)C2c2cc3c(c(O)c21)OCO3 (stereo not given) | 45 | 86* | -4 | -49 | . | 66* | 70* | 105*
COC(=O)C1=C(c2cccc(C#N)c2)C[C@@H]2CC[C@H]1N2C(=O)N1CCCC1 | -10 | 16 | -1 | 3 | . | 7 | . | .
CC/C(=N\Nc1ccccc1)c1c(O)n(-c2ccc(OC)cc2)c(=O)[nH]c1=O | -2 | -11 | 1 | 24 | 4 | 7 | . | .
COC(=O)C1=C(c2cc3ccccc3s2)C[C@@H]2CC[C@H]1N2C(=O)N1CCC(C)CC1 | 14 | 26 | -3 | 1 | . | 2 | . | .
CC(=O)OCC12CC(OC(=O)CC(C)C)C(C)=CC1OC1C(O)C(OC(C)=O)C2(C)C12CO2 (stereo not given) | 57* | 93* | -1 | -63* | . | 82* | 79* | 102*
N=C(N)c1c(O)n(C2CCCCC2)c(=O)n(C2CCCCC2)c1=O | 4 | 27 | 2 | -20 | 3 | 52* | 24 | 97*
CC1=CC(O)C(O)C2(C)C1CC1OC(=O)CC3C(C)C(O)C(=O)C2C13CO (stereo not given) | 6 | -16 | 3 | 12 | . | 46* | 36 | -65
O=C1NCN(c2ccccc2)C12CCN(C(c1ccnc3ccccc13)c1nnnn1Cc1ccccc1)CC2 (stereo not given) | -17 | 12 | -3 | -9 | . | 20 | . | .
Cc1ccccc1N1CCN(Cc2ccc3c(c2)OCO3)CC1 | 13 | -19 | 0 | -9 | . | 12 | . | .
O=C1NCN(c2ccccc2)C12CCN(C(c1ccccc1)c1nnnn1-c1ccc3c(c1)OCCO3)CC2 (stereo not given) | -10 | -16 | 4 | -10 | . | -12 | . | .
C[N+](C)(C)CC(=O)O | -4 | -12 | 1 | -10 | . | -7 | . | .
CCOC(=O)[C@]12Cc3cc(Cl)ccc3[C@H]1N(C(C)C)C(=O)c1ccccc12 | 71* | . | -2 | . | . | 90* | 95* | 104*
CCOC(=O)[C@]12Cc3cc(Cl)ccc3[C@H]1N(CC(=O)OC)C(=O)c1ccccc12 | 58* | . | -1 | . | . | 81* | 94* | 104*
O=[N+]([O-])c1cc(-c2ccc([As](=O)(O)O)cc2)ccc1[As](=O)(O)O | . | . | . | . | -3 | . | . | .
O=C1/C(=C/c2ccccc2)C[C@@]2(O)[C@H]3Cc4ccc(O)c5c4[C@@]2(CCN3CC2CC2)C1O5 (stereo not given in full) | -23 | 76* | -5 | 0 | . | 95* | . | . | Mdm2 MdmX conf=103*
COCCCN=Cc1c(O)[nH]c(=S)[nH]c1=O | -4 | 12 | 4 | 12 | 18 | 8 | . | .
CCOC(=O)[C@]12Cc3cc(OC)ccc3[C@H]1N(C(C)C)C(=O)c1cc(OC)ccc12 | 55* | . | -1 | . | . | 52* | 90* | 96*
CCCCCC[N+](=O)[O-] | 5 | -8 | -2 | 0 | . | 14 | . | .
COc1ccc(NC2=NCCCS2)cc1OC | -15 | -9 | 0 | -2 | . | 4 | . | .
COc1ccc(CN2Cc3cnnn3-c3ccccc3C2c2ccccc2)cc1 (stereo not given) | 14 | 16 | 1 | -9 | . | 26 | . | .
CCCCCCCCCCCCCCCC[N+](C)(C)C | 85* | 75* | -3 | 30 | . | 56* | 42* | 79*
O=C1NC2C(=CC(O)C(O)C2O)c2cc3c(c(O)c21)OCO3 (stereo not given) | 77* | 89* | -3 | -64* | . | 85* | 84* | 106*
C=CCCC[C@@H]1OC(=O)CNC(=O)C([C@@H](C)CC)NC(=O)[C@@H]2CCCN2C(=O)C([C@@H](C)CC)OC(=O)[C@H](Cc2ccccc2)N(C)C(=O)[C@H](C(C)C)NC(=O)C1(C)C (stereo not given in full) | 15 | -24 | -3 | 4 | . | 82* | -13 | 104*
COc1c(/C=C2/C(=O)NC(=O)N(C)C2=O)c(CCN(C)C(=O)c2ccccc2)cc2c1OCO2 | 6 | -11 | 2 | 3 | . | -16 | . | .
SMILES | C8 TRAIL sens | CF NFkB block | iPSC survival up | KKLEB cytotox | PPC-1+TRAIL kill | HIF-2a inh | HIF-2a inh conf | HIF-1a counter | others
N#CSCC(=O)N1c2ccccc2CCc2ccccc21 | 4 | 59* | 0 | -26 | 16 | 41* | 28 | 72*
CCOC(=O)[C@]12Cc3cc(OC)ccc3[C@H]1N(CCC(=O)OC)C(=O)c1cc(OC)ccc12 | 4 | . | -1 | . | . | 26 | . | .
CCCCN=C[C@]12CCC(O)CC1(O)CCC1[C@@H]2CC[C@]2(C)[C@H](C3C=CC(=O)O3)CCC12O (stereo not given in full) | 42 | 99* | 1 | -72* | . | 55* | 21 | 104* | Mdm2 MdmX conf=82*
O=C(C(Cc1ccccc1)NS(=O)(=O)c1ccc(F)cc1)N1CCC2(CC1)OCCO2 (stereo not given) | 12 | 10 | 1 | 5 | 4 | 11 | . | .
COc1ccc(CC(C)NCCc2ccc(OC)c(OC)c2)cc1 (stereo not given) | 21 | -6 | 1 | -4 | . | 9 | . | .
CC1OC(OC2C=C3CCC4C(CCC5(C)C(c6ccc(=O)oc6)CCC45O)C3(C)CC2)C(O)C(OC2OC(CO)C(O)C(O)C2O)C1O (stereo not given) | 75* | 95* | -3 | -62* | . | 70* | 32 | 105*
CCCCCn1c(=O)c(C(=O)NCc2ccncc2)c(O)c2ccccc21 | -4 | 3 | -1 | -8 | 2 | 46* | 5 | -22
Cc1nc2cc(-c3ccc(Cl)cc3)nn2c(C)c1CCC(=O)N1CCC2(CC1)OCCO2 | 10 | 2 | -2 | -2 | . | 81* | 89* | 68*
